Structures can show the parent of a compound that is named as a salt.
Experiments:
[1] = system: Vero E6 infected with SARS-CoV-2; assay: morphology score (similarity to uninfected cells); higher = more like uninfected cells; details: 24 h
[2] = system: Vero E6 infected with SARS-CoV-2; assay: SARS-CoV-2 infection rate relative to infected DMSO; higher = more infection, active = 60 or less; details: 24 h

SMILES	morphology score [1]	SARS-CoV-2 infection rate [2]
Cn1cnc(N)c2ncnc1-2 [3-methyladenine] (10 µM)	0.258	93% (inactive)
CSc1cc2c(cc1C(F)(F)F)N(C(=O)Nc1cccnc1)CC2 (10 µM)	-0.166	112% (inactive)
C[C@@H](N)[C@@H](O)c1ccccc1 [1S,2R-phenylpropanolamine] (10 µM)	-0.131	114% (inactive)
CCO[C@@H](Cc1ccc(OCCc2ccc(OS(C)(=O)=O)cc2)cc1)C(=O)O [tesaglitazar] (10 µM)	0.194	110% (inactive)
O=c1c(-c2ccc(O)cc2)coc2c([C@@H]3O[C@H](CO)[C@@H](O)[C@H](O)[C@H]3O)c(O)ccc12 [kakonein] (10 µM)	-0.0186	103% (inactive)
O=C([O-])C(O)[C@H](O)[C@@H](O)[C@H](O)[C@H](O)CO.O=C([O-])C(O)[C@H](O)[C@@H](O)[C@H](O)[C@H](O)CO.[Ca+2] (some centres undefined) [calcium-gluceptate] (10 µM)	-0.0282	114% (inactive)
C1=Cc2cccc(OCC3CNCCO3)c2C1 (centres undefined) [indeloxazine] (10 µM)	-0.319	106% (inactive)
CS(=O)(=O)CCNCc1nc(-c2ccc3ncnc(Nc4ccc(OCc5cccc(F)c5)c(Cl)c4)c3c2)cs1 (10 µM)	-0.294	116% (inactive)
CNc1nc(C)nc(N[C@H]2CCC[C@@H](C(=O)NCc3ccc(C#N)cc3C(F)(F)F)C2)n1 (10 µM)	-0.0488	104% (inactive)
CCCCCCCCCCCCCCCC[N+](C)(C)C [cetrimonium] (0.833333 µM)	-0.199	114% (inactive)
N[C@@H](Cc1ccc(Cl)cc1)C(=O)O (racemic) [fenclonine-(+/-)] (10 µM)	0.00322	109% (inactive)
C#Cc1cnc2nc(O)n(C(CC)CC)c2n1 [tirasemtiv] (10 µM)	-0.109	104% (inactive)
Cc1cc(-c2cc(O)ccc2Cl)cc2nnc(Nc3ccc(OCCN4CCCC4)cc3)nc12 (0.833333 µM)	-0.04	103% (inactive)
CCN1CCN(C(=O)N[C@@H](C(=O)N[C@@H]2C(=O)N3C(C(=O)O)=C(CSc4nnnn4C)CS[C@H]23)c2ccc(O)cc2)C(=O)C1=O [cefoperazone] (10 µM)	0.206	104% (inactive)
CCCCCCCCc1ccc(-c2ccc(C(=O)O)cc2)cc1 (10 µM)	-0.0106	96% (inactive)
N[C@@H](CS)C(=O)O [L-cysteine] (10 µM)	0.0349	94% (inactive)
CN1CCN(c2c(F)cc3c(=O)c(C(=O)O)cn4c3c2SCC4)CC1 [rufloxacin] (10 µM)	0.0805	103% (inactive)
COc1ccccc1OC(=O)C(C)c1ccc(CC(C)C)cc1 (centres undefined) [metoxibutropate] (10 µM)	0.217	101% (inactive)
CN[C@@H]1[C@H](O[C@H]2[C@H](O[C@H]3[C@H](O)[C@@H](O)[C@H](N=C(N)N)[C@@H](O)[C@@H]3N=C(N)N)O[C@@H](C)[C@]2(O)C=O)O[C@@H](CO)[C@H](O)[C@H]1O [STREPTOMYCIN SULFATE [5mM; 10% aq DMSO + 5mM ethanolamine]] (10 µM)	0.104	104% (inactive)
C=C[C@H]1CN2CC[C@H]1CC2C(OC(=O)OCC)c1ccnc2ccc(OC)cc12 (stereo in doubt) [quinine-ethyl-carbonate] (10 µM)	0.215	99% (inactive)
CCN(CC)CCNC(=O)c1ccccc1I (10 µM)	0.221	91% (inactive)
C=C1C[C@@]2(O)O[C@@]3(C[C@H]2C(C)C)[C@@H](C)CC[C@@H]13 [curcumol] (10 µM)	0.157	106% (inactive)
O=S(=O)(N[C@H]1CC[C@@](c2cc(F)ccc2F)(S(=O)(=O)c2ccc(Cl)cc2)CC1)C(F)(F)F (10 µM)	0.0636	104% (inactive)
CC1=C(C(=O)Nc2cc3cn[nH]c3cc2F)C(c2ccc(C(F)(F)F)cc2)CC(=O)N1 (centres undefined) (10 µM)	0.426	99% (inactive)
Cn1c(=O)[nH]c2ncn(C)c2c1=O [paraxanthine] (10 µM)	0.141	110% (inactive)
CCOCCOc1ccccc1C(N)=O [etosalamide] (10 µM)	0.0693	104% (inactive)
CCC(CC)Nc1nc(C)c(-c2ccc(OC(F)(F)F)cc2OC)nc1OC (10 µM)	0.2	86.5% (inactive)

Reference: the supplement of paper PMC13380429
